These results are taken from PubChem BioAssay (NCATS).

Unmarked numbers belong to inactive results. Inconclusive results are not listed. The source made the active and inactive calls. Unless noted, the call rests on the fitted dose curve; in most records, active means well fitted curve in either direction with a large enough effect (not every such curve was filed as active); inconclusive means small, poorly fitted or top-dose-only effect, or another doubt; inactive means flat fitted curve, though single readings scatter.

Test [1] addresses Lysosomal acid glucosylceramidase (Homo sapiens) (UniProt P04062). Description: Glucocerebrosidase-p2 (AID 348; in the data active means potency below about 10 µM; further: potency means the concentration at half of the fitted maximal effect). To be noted: purified GBA, blue fluorogenic substrate, 40 min. In outline:
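Normal human glucocerebrosidase (0.2 nM) with blue fluorogenic substrate (80 uM final) in citrate/phosphate pH 5.9 with 10mM sodium taurocholate, 0.01% tween-20; 40 min RT, NaOH/glycine stop; fluorescence Ex 365/Em 440; AC50 from a titration from 0.6 nM upwards.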

Test [2] is described as follows: AP1 Signaling Pathway (AID 357). Further: on the % scale 0 is the no-effect control and ±100 the full control effect. The following applies: ME-180 AP-1-bla reporter, EGF-induced, beta-lactamase ratio, 5 h; at 7.69 µM (top of the series) unless noted. A digest of the protocol:
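ME-180 cells with beta-lactamase reporter under AP-1 response element, stimulated with EC50 EGF; compounds tested in titration series, 5 h at 37 °C. CCF4 substrate added 2.5 h at room temperature; 460/530 nm emission ratio gave %activity and AC50.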

The target of test [3] is Cytochrome P450 1A2 (Homo sapiens) (UniProt P05177). The experiment in a line: p450-cyp1a2 (AID 410; calls by dose curve; further: potency means the concentration at half of the fitted maximal effect;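 on activity change, negative = inhibition: -100% = full effect of reference inhibitor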). The following applies: recombinant CYP1A2, luciferin-ME demethylation, luminescence; series mostly up to 11.4 µM. A digest of the protocol:
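Read-out is luminescence from luciferin produced by CYP1A2 demethylation of Luciferin-ME (100uM, at Km). Detection reagent stopped the 60 min NADPH-dependent reaction; signals were normalized to 57 uM furafylline.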

Test [4] can be described thus: Stat Signaling Pathway (AID 446).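 Further: ME-180 cervical cancer cells given 40 pM IL-6 alongside compound; SIE-controlled beta-lactamase reporter measured as 460/530 nm FRET emission ratio; on the % scale 0 is the no-effect control and ±100 the full control effect.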 The following applies: ME-180 (cervical carcinoma) SIE beta-lactamase reporter, IL-6 stimulated, 5 h; at 7.69 µM (top of the series) unless noted. In outline:
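Compound effects on IL-6-induced STAT reporter activity were measured in ME-180 cells. After overnight culture, cells were co-treated with 40 pM IL-6 for 5 hrs before beta-lactamase substrate loading at room temperature.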

In test [5] the target is Glucocorticoid receptor (Homo sapiens) (UniProt P04150). Description: GR-GFP Redistribution (AID 450;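 active means compounds whose dose series gives a full or clear partial fitted curve of increased nuclear translocation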; further: potency means the concentration at half of the fitted maximal effect). The following applies: U2OS GR-GFP nuclear translocation, laser cytometry, 2 h.
Sequence of Glucocorticoid receptor (Homo sapiens) (P04150 whole entry, looked up, the tested form may be a part): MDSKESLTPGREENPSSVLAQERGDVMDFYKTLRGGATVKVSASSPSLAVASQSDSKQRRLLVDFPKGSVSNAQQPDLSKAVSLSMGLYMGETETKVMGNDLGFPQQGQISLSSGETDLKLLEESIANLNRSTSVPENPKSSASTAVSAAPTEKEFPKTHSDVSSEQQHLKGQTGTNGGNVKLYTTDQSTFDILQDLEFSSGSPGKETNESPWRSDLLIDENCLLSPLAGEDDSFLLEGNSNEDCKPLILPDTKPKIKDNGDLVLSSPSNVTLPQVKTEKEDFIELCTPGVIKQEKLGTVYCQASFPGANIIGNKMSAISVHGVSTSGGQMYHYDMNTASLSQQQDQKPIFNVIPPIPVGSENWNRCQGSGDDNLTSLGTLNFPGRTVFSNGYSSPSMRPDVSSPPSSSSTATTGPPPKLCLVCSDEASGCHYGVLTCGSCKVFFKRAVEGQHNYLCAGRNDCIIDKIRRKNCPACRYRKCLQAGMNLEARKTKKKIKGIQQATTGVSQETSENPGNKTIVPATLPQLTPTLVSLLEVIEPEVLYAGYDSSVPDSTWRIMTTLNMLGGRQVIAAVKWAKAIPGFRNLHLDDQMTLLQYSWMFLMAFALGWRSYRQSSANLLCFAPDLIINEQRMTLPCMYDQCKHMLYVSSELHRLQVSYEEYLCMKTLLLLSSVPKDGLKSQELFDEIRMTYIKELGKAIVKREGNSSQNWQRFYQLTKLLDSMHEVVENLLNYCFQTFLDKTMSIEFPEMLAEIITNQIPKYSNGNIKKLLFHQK
Test [6] has the same target. The experiment in a line: GR-EFC Redistribution (AID 451; calls by dose curve; further: potency means the concentration at half of the fitted maximal effect). The following applies: CHO-K1 GR-EFC translocation, beta-gal luminescence, 2 h. A digest of the protocol: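 CHO-K1 cells expressing nuclear EA and GR-ED fragments of b-gal; compounds titrated up to 46 uM final, 2 h at 37 C. GR nuclear translocation read as complemented b-gal luminescence after 1 h RT detection.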

For test [7], the target named is Mitogen-activated protein kinase 10 (Mus musculus) (UniProt Q61831). The experiment in a line: JNK3 AlphaScreen Assay (AID 530).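 Further: kinase came from lysate of stimulated human HepG2 cells; signal reports phosphorylation of biotinylated GST-cJun 1-79 at Ser73 with 10 µM ATP; on the % scale 0 is the no-effect control and ±100 the full control effect.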 To be noted: JNK3 lysate, c-Jun phosphorylation; series mostly up to 57.1 µM. In outline: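 HepG2 lysate (IL-1b/TNFa pre-activated) + biotin-GST-cJun 1-79 + anti-pSer73 cJun; cpd titration, 15 min RT; ATP 10 uM start; Tris pH 7.6, MgCl2, DTT, vanadate; beads in EDTA buffer; AlphaScreen.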
(Alpha assays give light when donor and acceptor beads are brought close together.)

Test [8] has as its target 3',5'-cyclic-AMP phosphodiesterase 4B (Homo sapiens) (UniProt Q07343). Description: qHTS Assay for Inhibitors of PDE-IV (AID 607; active means well fitted activation curve with a large enough effect in the main read-out, with a control signal flat, not every such curve was filed as active; further: % of control where 0% means no effect). The following applies: HEK293 ACTOne CNG channel cells, membrane potential fluorescence; series mostly up to 22.9 µM. In outline: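 ACTOne HEK293 cells carry a modified cAMP-gated CNG channel and express endogenous PDE4; plated 1000 cells/well, compounds up to 22.9 uM final. Membrane-potential dye fluorescence (ex 535/em 590) was read; parental cells received 10 uM forskolin + 100 uM RO 20-1724.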
In general terms: Quantitative high-throughput screening tests each substance at several concentrations.

Test [9] addresses Cytochrome P450 2D6 (Homo sapiens) (UniProt P10635). The experiment in a line: qHTS Assay for Inhibitors and Substrates of Cytochrome P450 2D6 (AID 891; active means well fitted inhibition curve with a large enough effect; further: nearly all actives have a fitted effect of over 60% in size; further: potency means the concentration at half of the fitted maximal effect). The following applies: recombinant CYP2D6, luciferin-ME EGE luminescence; series mostly up to 11.4 µM. A digest of the protocol:
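Luminescent read-out of luciferin formed by 5 nM human CYP2D6 demethylating 30 uM Luciferin-ME EGE (Km level) over 60 min at room temperature after NADPH regeneration addition. Data normalized to full inhibition by 1.43 uM quinidine.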

Test [10] is described as follows: NFAT Signaling Pathway (AID 444).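 Further: carbachol stimulus at about its EC50 of 1 µM final; on the % scale 0 is the no-effect control and ±100 the full control effect.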 The following applies: Jurkat NFAT-bla M1, carbachol, beta-lactamase ratio, 5 h; at 7.69 µM (top of the series) unless noted. A digest of the protocol:
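Jurkat cells with NFAT-driven β-lactamase reporter and co-expressed M1 receptor, stimulated with carbachol (final 1 uM, ~EC50), compound titration, 5 h at 37 °C. CCF4 loaded 1 h at RT; 460/530 nm ratio gave %activity and AC50.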

For test [11], the target named is Cytochrome P450 2C19 (Homo sapiens) (UniProt P33261). Description: qHTS Assay for Inhibitors and Substrates of Cytochrome P450 2C19 (AID 899; active means well fitted inhibition curve with a large enough effect; further: on the % scale 0 is the no-effect control and ±100 the full control effect; nearly all actives have a fitted effect of over 60% in size). To be noted: recombinant CYP2C19, luciferin-H EGE luminescence; series mostly up to 11.4 µM. In outline: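 Luminescent read-out of luciferin formed from Luciferin-H EGE (10uM, equal to KM). Enzyme 5nM in 50mM KPO4; compound added, 10 min at 37C, then NADPH regenerating system for 60 min at 37C. Full inhibition defined by 57uM ketoconazole.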
Sequence of Cytochrome P450 2C19 (Homo sapiens) (P33261 whole entry, looked up): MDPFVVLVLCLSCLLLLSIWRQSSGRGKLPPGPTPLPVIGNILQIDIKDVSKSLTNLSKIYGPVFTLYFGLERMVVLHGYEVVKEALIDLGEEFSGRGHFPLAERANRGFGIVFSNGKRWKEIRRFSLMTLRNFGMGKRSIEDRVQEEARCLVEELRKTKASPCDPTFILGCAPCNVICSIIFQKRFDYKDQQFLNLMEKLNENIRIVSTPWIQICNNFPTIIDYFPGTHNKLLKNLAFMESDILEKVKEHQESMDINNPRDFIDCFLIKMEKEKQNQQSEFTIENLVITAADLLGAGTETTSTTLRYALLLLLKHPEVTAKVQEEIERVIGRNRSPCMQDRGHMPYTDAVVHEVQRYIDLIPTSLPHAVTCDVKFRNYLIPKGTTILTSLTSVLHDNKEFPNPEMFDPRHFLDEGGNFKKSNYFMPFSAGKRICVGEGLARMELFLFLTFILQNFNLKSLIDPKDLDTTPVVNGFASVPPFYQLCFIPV

Sequence of Lysosomal acid glucosylceramidase (Homo sapiens) (P04062 whole entry, looked up): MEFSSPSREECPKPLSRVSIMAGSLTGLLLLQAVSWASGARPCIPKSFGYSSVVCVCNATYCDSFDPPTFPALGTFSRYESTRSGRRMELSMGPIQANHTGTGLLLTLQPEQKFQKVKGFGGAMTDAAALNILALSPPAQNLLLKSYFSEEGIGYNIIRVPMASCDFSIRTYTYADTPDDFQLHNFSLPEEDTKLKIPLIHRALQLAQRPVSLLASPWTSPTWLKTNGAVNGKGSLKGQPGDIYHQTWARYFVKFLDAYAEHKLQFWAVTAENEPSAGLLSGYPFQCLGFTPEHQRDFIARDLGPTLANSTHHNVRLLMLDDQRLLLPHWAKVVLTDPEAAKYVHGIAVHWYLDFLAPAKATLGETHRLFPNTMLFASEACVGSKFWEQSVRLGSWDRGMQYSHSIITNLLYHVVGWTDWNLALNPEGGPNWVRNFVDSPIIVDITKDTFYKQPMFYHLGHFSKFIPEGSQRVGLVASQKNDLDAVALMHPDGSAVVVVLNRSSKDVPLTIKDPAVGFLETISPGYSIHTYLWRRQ
Sequence of Cytochrome P450 1A2 (Homo sapiens) (P05177 whole entry, looked up): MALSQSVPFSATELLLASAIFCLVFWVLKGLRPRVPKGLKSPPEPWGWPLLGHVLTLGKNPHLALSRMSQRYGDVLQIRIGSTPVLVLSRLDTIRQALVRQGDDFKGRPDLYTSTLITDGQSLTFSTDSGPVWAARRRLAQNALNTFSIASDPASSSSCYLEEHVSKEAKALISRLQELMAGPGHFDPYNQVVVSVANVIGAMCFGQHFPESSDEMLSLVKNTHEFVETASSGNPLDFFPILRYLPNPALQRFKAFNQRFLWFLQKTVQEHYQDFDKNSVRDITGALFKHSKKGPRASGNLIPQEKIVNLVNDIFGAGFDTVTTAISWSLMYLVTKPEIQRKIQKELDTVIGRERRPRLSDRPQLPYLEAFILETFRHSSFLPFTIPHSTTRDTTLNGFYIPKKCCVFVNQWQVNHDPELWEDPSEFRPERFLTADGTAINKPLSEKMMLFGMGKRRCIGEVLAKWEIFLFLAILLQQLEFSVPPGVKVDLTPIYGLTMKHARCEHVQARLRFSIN
Sequence of 3',5'-cyclic-AMP phosphodiesterase 4B (Homo sapiens) (Q07343 whole entry, looked up): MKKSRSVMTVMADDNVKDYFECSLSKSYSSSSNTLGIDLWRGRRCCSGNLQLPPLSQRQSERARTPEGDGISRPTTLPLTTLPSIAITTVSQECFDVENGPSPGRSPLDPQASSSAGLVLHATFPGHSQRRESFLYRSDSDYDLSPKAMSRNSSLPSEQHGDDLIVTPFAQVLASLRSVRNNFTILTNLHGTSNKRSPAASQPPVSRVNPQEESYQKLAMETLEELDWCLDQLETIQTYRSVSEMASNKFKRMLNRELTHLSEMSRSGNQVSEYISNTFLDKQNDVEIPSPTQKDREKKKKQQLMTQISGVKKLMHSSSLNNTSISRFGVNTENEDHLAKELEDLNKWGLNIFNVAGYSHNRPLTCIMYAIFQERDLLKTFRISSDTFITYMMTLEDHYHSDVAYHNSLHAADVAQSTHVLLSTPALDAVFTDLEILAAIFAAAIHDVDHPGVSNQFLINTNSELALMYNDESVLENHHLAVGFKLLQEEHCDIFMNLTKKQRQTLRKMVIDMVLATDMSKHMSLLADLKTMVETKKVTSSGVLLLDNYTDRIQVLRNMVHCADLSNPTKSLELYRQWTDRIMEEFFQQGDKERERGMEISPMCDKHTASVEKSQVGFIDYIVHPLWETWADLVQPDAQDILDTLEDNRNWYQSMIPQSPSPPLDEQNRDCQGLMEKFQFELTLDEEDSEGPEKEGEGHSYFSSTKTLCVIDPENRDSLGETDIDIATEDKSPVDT
Sequence of Cytochrome P450 2D6 (Homo sapiens) (P10635 whole entry, looked up): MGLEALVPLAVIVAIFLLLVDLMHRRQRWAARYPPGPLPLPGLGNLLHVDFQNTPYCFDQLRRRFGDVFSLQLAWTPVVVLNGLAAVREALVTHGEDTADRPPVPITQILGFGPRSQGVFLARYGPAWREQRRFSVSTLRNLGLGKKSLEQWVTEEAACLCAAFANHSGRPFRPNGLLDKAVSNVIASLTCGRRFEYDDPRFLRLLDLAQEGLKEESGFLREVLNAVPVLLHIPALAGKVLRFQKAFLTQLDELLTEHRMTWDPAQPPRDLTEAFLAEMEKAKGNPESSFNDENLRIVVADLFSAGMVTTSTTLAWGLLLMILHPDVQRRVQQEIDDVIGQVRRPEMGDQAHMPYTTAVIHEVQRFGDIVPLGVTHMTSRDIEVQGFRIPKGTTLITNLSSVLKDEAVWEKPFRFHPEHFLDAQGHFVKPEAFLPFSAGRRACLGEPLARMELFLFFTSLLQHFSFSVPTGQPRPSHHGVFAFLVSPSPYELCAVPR

For `O=C(CCN1CC2CCC(CC2)C1)c1cccs1`, the Potency in [1] is greater than 11.4 µM; in test [3] it was 5.01 µM (active); in [5] it was greater than 46 µM; in test [6], greater than 9.22 µM; in test [9], 2 µM (active). Further, the activity change, negative = inhibition was 17.2% in [2] and 0.402% [at 11.4 µM] in test [7]. Also, the activity, negative = inhibition in test [4] is 1.61%. Besides, the result in [8] was inactive.

For the compound `C[C@@]12CC[C@H]3[C@H](CCC4=CC(=O)CC[C@H]43)[C@H]1CC[C@H]2OC1(O)C(=O)c2ccccc2C1=O`, the Potency is greater than 11.4 µM in test [1], greater than 46 µM in test [5] and greater than 9.22 µM in [6]. Besides, the activity change, negative = inhibition in test [2] is 1.93%; in [10] it was -18.3%; in test [7], -3.36% [at 11.4 µM]. In addition, the activity, negative = inhibition in [4] is -10.1%. The compound was classed as inactive in [8].

Regarding `N[C@@H](Cc1cc(Br)c(O)c(Br)c1)C(=O)O`, the Potency in [1] was greater than 11.4 µM. Moreover, the activity change, negative = inhibition in test [2] is -11.9%; in [7], 1.55% [at 11.4 µM]. For the same compound, the Potency result in test [3] was “inactive”. Also, the activity, negative = inhibition in test [4] was 5.31%. Moreover, the compound was called inactive in test [8].

As for `C[C@@]12CC[C@H](O)C[C@@H]1CC[C@@H]1[C@@H]2CC[C@@]2(C)[C@@H](C3=CC(=O)OC3)[C@H](O)C[C@]12O`, the Potency was greater than 11.4 µM in test [1], greater than 46 µM in test [5] and greater than 9.22 µM in test [6]. Besides, the activity change, negative = inhibition in [2] is 15.5%; in test [7], 1.8% [at 11.4 µM]. For the same compound, the Potency entry in test [3] and in [11] was “inactive” each time. Further, the activity, negative = inhibition in test [4] is 8.74%. In addition, in test [8], the compound was called inactive.

Regarding `COc1cc2cc(c1Cl)N(C)C(=O)C[C@H](OC(=O)C(C)C)[C@]1(C)O[C@@H]1[C@@H](C)[C@H]1C[C@](O)(NC(=O)O1)[C@@H](OC)/C=C\C=C(\C)C2`, the figures for the Potency in test [1] and in test [5] were greater than 11.4 µM and 0.278 µM (active), respectively. The figures for the activity change, negative = inhibition in [2] and in test [7] were 23.1% and 2.93% [at 11.4 µM], respectively. The Potency result in test [3], in [9] and in test [11] was “inactive” each time. For the same compound, the activity, negative = inhibition in test [4] was 6.86%. For the same compound, the result in test [8] was inactive.

Take `CCN=C=NCCCN(C)C`: the Potency in test [1] is greater than 11.4 µM; in test [5], greater than 46 µM; in test [6] it was greater than 9.22 µM. Besides, the results for the activity change, negative = inhibition in test [2], in test [10] and in test [7] were 5.33%, 4.76% and -0.714% [at 11.4 µM], respectively. Besides, the activity, negative = inhibition in [4] was 2.84%. The compound was called inactive in test [8]. Besides, in test [9], the Potency result was “inactive”.

Regarding `O=C(O)[C@H](Cc1cnc[nH]1)N1C(=O)c2ccccc2C1=O`, the Potency in test [1] is greater than 11.4 µM; in test [5], greater than 46 µM; in [6], greater than 9.22 µM. In addition, the activity change, negative = inhibition in test [2] is -8.47%; in test [10], 7.47%; in test [7], 41.7% [at 11.4 µM]. For the same compound, the activity, negative = inhibition in test [4] was 4.43%. Further, the compound was classed as inactive in test [8].

Turning to `O=[As](O)(O)c1ccc(NCc2ccccc2)cc1`, the Potency in test [1] is greater than 11.4 µM; in [5], greater than 46 µM; in test [6] it was greater than 9.22 µM. In addition, the activity change, negative = inhibition is -4.31% in [2], 11% in [10] and 1.56% [at 11.4 µM] in test [7]. For the same compound, the activity, negative = inhibition in test [4] was 11.2%. Besides, the compound was called inactive in test [8]. For the same compound, in test [9], the Potency entry is “inactive”.
